The source of these data is PubChem BioAssay (EPA / NIEHS).

The target of assay [1] is Tyrosine-protein phosphatase non-receptor type 12 (Homo sapiens) (UniProt Q05209). Kind of assay: NVS_ENZ_hPTPN12: NovaScreen (NVS) Enzymatic Assay for human Protein Tyrosine Phosphatase Non-receptor Type 12 (PTPN12) (AID 2283204). In a few lines: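 Single-concentration duplicates (25 uM) preceded singleton concentration-response up to 50 uM for chemicals passing threshold. Cell-free recombinant PTPN12 activity was read 1.33 h after dosing via fluorescence after mobility-shift separation; loss of signal versus DMSO.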

The target of assay [2] is human Sirtuin 2 (SIRT2), SIRT2 (gene 22933) (UniProt Q8IXJ6). Kind of assay: NVS_ENZ_hSIRT2: NovaScreen (NVS) Enzymatic Assay for human Sirtuin 2 (SIRT2) (AID 2283217). In a few lines:
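Cell-free recombinant human SIRT2, fluorescent substrate with product separated by electrophoretic mobility shift, 1 hr. Screened in duplicate at 25 uM; hits rerun singly in concentration-response up to 50 uM, relative to DMSO.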

For assay [3], the target named is human Sirtuin 1 (SIRT1), SIRT1 (gene 23411) (UniProt Q96EB6). Kind of assay: NVS_ENZ_hSIRT1: NovaScreen (NVS) Enzymatic Assay for human Sirtuin 1 (SIRT1) (AID 2283219). In a few lines: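 Cell-free recombinant SIRT1 with a fluorescent substrate; substrate and product separated by electrophoretic mobility shift and read by fluorescence intensity, 1 h after dosing. Primary screen at 25 uM in duplicate; hits re-run in concentration-response up to 50 uM, relative to DMSO.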

Assay [4] has as its target human Sirtuin 3 (SIRT3), SIRT3 (gene 23410) (UniProt Q9NTG7). The assay is described as follows: NVS_ENZ_hSIRT3: NovaScreen (NVS) Enzymatic Assay for human Sirtuin 3 (SIRT3) (AID 2283222). In a few lines: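 Cell-free enzyme assay with recombinant protein and fluorescent substrate, product separated by electrophoretic mobility shift; read 1 hour after dosing. Screened in duplicate at 25 uM, then singleton concentration-response up to 50 uM; loss of signal versus DMSO.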

In assay [5] the target is Tyrosine-protein phosphatase non-receptor type 14 (Homo sapiens) (UniProt Q15678). The assay is described as follows: NVS_ENZ_hPTPN14: NovaScreen (NVS) Enzymatic Assay for human Protein Tyrosine Phosphatase Non-receptor Type 14 (PTPN14) (AID 2283206). In a few lines:
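Cell-free recombinant human PTPN14 with fluorescent substrate, read 0.5 h after dosing by fluorescence and electrophoretic mobility shift separating substrate from product. Primary screen at 25 uM in duplicate; hits run to 50 uM maximum; loss of signal versus DMSO.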

Assay [6] concerns the target human SRC Proto-Oncogene, Non-receptor Tyrosine Kinase (SRC), SRC (gene 6714) (UniProt P12931). The assay is described as follows: NVS_ENZ_hSRC: NovaScreen (NVS) Enzymatic Assay for human SRC Proto-Oncogene, Non-receptor Tyrosine Kinase (SRC) (AID 2283223). In a few lines:
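Cell-free kinase activity assay with fluorescent substrate, product separated by electrophoretic mobility shift, read 1 h after dosing. Duplicate single point at 25 uM, then concentration-response up to 50 uM; loss of signal versus DMSO.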

Assay [7] addresses human Vascular Endothelial Growth Factor Receptor 1 (VEGFR1), FLT1 (gene 2321) (UniProt P17948). Kind of assay: NVS_ENZ_hVEGFR1: NovaScreen (NVS) Enzymatic Assay for human Vascular Endothelial Growth Factor Receptor 1 (VEGFR1) (AID 2283226). In a few lines:
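Cell-free assay of recombinant human VEGFR1 kinase with substrate, measured 1 h after dosing; fluorescence with electrophoretic mobility-shift separation of substrate and product, referenced to DMSO; primary screen at 25 uM in duplicate, actives then run in concentration series.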

The target in assay [8] is human Vascular Endothelial Growth Factor Receptor 3 (VEGFR3), FLT4 (gene 2324) (UniProt P35916). Kind of assay: NVS_ENZ_hVEGFR3: NovaScreen (NVS) Enzymatic Assay for human Vascular Endothelial Growth Factor Receptor 3 (VEGFR3) (AID 2283229). In a few lines:
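Cell-free recombinant VEGFR3 kinase reaction with fluorescent substrate, read 1 h after dosing by electrophoretic mobility shift separation of substrate and product. Single-concentration duplicate screen at 25 uM, then concentration-response up to 50 uM; loss of activity versus DMSO.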

Assay [9] addresses human Vascular Endothelial Growth Factor Receptor 2 (VEGFR2), KDR (gene 3791) (UniProt P35968). Kind of assay: NVS_ENZ_hVEGFR2: NovaScreen (NVS) Enzymatic Assay for human Vascular Endothelial Growth Factor Receptor 2 (VEGFR2) (AID 2283230). In a few lines: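 Cell-free recombinant VEGFR2 kinase, fluorescent substrate with electrophoretic mobility-shift separation; read 1 h after dosing. Screened at 25 uM in duplicate, hits to concentration-response up to 50 uM; loss-of-signal versus DMSO.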

Assay [10] addresses human Protein Tyrosine Phosphatase Non-receptor Type 4 (PTPN4), PTPN4 (gene 5775) (UniProt P29074). The assay is described as follows: NVS_ENZ_hPTPN4: NovaScreen (NVS) Enzymatic Assay for human Protein Tyrosine Phosphatase Non-receptor Type 4 (PTPN4) (AID 2283208). In a few lines:
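Cell-free assay of PTPN4 expressed in Sf9 cells, using a fluorescent substrate with product separated by mobility shift; read 1.33 h after dosing. Single-point screen at 25 uM, then concentration-response up to 50 uM. Loss of signal relative to DMSO.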

In assay [11] the target is human Protein Tyrosine Phosphatase Non-receptor Type 9 (PTPN9), PTPN9 (gene 5780) (UniProt P43378). The assay is described as follows: NVS_ENZ_hPTPN9: NovaScreen (NVS) Enzymatic Assay for human Protein Tyrosine Phosphatase Non-receptor Type 9 (PTPN9) (AID 2283209). In a few lines: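 Sf9-expressed enzyme in a cell-free assay, fluorescence read 1.33 h after dosing with mobility-shift separation of substrate and product. Tested at 25 uM in duplicate, then up to 50 uM; signal loss versus DMSO.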

Assay [12] concerns the target human Protein Tyrosine Phosphatase Non-receptor Type 6 (PTPN6), PTPN6 (gene 5777) (UniProt P29350). The assay is described as follows: NVS_ENZ_hPTPN6: NovaScreen (NVS) Enzymatic Assay for human Protein Tyrosine Phosphatase Non-receptor Type 6 (PTPN6) (AID 2283210). In a few lines: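 Cell-free assay with recombinant PTPN6 expressed in SF9 cells, fluorescent substrate, product separated from substrate by electrophoretic mobility shift; read 1.33 hours after dosing. Primary screen in duplicate at 25 uM, actives retested in concentration series; DMSO baseline.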

Assay [13] concerns the target human Rho Associated Coiled-coil Containing Protein Kinase 1 (ROCK1), ROCK1 (gene 6093) (UniProt Q13464). The assay is described as follows: NVS_ENZ_hROCK1: NovaScreen (NVS) Enzymatic Assay for human Rho Associated Coiled-coil Containing Protein Kinase 1 (ROCK1) (AID 2283214). In a few lines: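 Cell-free recombinant human ROCK1 activity assay; fluorescent substrate and product separated by electrophoretic mobility shift, read 1 h after dosing. Screened in duplicate at 25 uM; loss of signal versus DMSO baseline scored as inhibition.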

For assay [14], the target named is rabbit Imidazoline 2 Central (I2C), CKB (gene 100009085) (UniProt P00567). Kind of assay: NVS_ENZ_rabI2C: NovaScreen (NVS) Enzymatic Assay for rabbit Imidazoline 2 Central (I2C) (AID 2283228). In a few lines:
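Rabbit brain membranes, cell-free; readout by filter-based scintillation counting 1.5 hours after dosing, loss of signal vs DMSO. Initial duplicate test at 25 uM, then concentration-response with 50 uM top concentration.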

Assay [15] addresses human Tropomyosin Receptor Kinase A (TRKA), NTRK1 (gene 4914) (UniProt P04629). The assay is described as follows: NVS_ENZ_hTrkA: NovaScreen (NVS) Enzymatic Assay for human Tropomyosin Receptor Kinase A (TRKA) (AID 2283224). In a few lines:
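Recombinant human TrkA activity read after 1 h by fluorescence with electrophoretic mobility shift separating substrate and product. Primary screen in duplicate at 25 uM; actives were rerun in concentration-response up to 50 uM. Loss of signal versus DMSO.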

Assay [16] concerns the target sheep Cyclooxygenase-2 (Cox2), PTGS2 (gene 443460) (UniProt P79208). The assay is described as follows: NVS_ENZ_oCOX2: NovaScreen (NVS) Enzymatic Assay for sheep Cyclooxygenase-2 (Cox2) (AID 2283231). In a few lines:
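Compounds were first run at 25 uM in duplicate against tissue-extracted ovine COX-2; those passing a preset inhibition threshold went to singleton concentration-response testing with a 50 uM maximum. Read-out: absorbance at 0.66 hour.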

Molecules are shown by their SMILES. Records with an inconclusive call do not appear. Calls of active or inactive are those of the source. Rule for the calls: active = hit-call score of the fitted dose curve at least 0.9, where 1 is the maximum; inconclusive = response in the unintended direction; inactive = score below 0.9.

human Vascular Endothelial Growth Factor Receptor 2 (VEGFR2), KDR (gene 3791), sequence (P35968 whole entry, looked up): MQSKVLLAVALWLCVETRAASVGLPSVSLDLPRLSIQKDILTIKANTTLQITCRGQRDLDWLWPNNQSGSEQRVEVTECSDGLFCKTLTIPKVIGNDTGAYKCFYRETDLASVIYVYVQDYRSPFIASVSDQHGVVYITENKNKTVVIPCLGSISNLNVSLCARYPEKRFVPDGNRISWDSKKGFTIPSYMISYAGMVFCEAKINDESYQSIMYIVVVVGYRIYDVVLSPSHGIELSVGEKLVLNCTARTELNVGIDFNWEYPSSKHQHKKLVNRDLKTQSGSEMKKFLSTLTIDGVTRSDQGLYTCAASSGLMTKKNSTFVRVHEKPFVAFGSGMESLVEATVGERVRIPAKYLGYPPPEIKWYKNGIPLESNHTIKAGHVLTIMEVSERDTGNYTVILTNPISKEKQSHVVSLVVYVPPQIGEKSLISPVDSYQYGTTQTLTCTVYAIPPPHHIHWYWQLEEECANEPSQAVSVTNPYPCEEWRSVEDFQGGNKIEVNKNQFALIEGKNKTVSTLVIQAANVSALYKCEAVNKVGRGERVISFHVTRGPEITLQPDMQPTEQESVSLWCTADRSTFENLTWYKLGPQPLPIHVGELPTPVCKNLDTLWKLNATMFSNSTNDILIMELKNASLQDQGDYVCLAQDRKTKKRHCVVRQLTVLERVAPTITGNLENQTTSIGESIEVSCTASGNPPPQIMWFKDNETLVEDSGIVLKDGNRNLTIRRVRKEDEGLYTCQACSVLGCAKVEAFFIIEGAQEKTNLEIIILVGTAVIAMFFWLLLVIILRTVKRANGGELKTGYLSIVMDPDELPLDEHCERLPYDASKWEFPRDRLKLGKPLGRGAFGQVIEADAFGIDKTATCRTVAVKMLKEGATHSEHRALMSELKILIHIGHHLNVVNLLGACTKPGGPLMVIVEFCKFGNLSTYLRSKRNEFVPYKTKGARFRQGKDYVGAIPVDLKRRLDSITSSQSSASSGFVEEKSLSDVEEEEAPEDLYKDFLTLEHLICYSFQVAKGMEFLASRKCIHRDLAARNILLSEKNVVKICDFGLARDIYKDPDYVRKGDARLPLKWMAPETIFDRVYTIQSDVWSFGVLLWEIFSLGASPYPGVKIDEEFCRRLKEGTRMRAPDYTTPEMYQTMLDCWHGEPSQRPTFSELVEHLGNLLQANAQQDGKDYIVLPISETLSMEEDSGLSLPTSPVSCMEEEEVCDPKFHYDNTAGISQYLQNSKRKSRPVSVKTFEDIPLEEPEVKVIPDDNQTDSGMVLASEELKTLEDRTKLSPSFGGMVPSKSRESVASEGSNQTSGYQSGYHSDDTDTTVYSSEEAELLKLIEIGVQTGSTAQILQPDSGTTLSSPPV
sheep Cyclooxygenase-2 (Cox2), PTGS2 (gene 443460), sequence (P79208 whole entry, looked up): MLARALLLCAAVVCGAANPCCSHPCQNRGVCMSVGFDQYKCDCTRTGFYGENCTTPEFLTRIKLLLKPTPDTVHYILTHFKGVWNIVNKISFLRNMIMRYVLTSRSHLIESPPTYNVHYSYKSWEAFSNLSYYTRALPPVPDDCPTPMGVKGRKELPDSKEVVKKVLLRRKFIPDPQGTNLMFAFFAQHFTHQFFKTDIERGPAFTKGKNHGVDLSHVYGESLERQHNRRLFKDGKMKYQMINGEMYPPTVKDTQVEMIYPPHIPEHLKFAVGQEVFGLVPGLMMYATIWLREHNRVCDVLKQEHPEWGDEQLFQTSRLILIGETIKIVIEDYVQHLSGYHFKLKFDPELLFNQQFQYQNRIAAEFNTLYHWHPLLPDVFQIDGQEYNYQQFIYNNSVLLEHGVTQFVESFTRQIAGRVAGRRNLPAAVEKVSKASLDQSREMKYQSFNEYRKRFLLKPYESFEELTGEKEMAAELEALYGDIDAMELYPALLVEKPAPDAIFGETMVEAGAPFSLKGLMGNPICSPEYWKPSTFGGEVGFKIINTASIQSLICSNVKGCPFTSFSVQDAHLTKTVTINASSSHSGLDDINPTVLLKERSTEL
human SRC Proto-Oncogene, Non-receptor Tyrosine Kinase (SRC), SRC (gene 6714), sequence (P12931 whole entry, looked up): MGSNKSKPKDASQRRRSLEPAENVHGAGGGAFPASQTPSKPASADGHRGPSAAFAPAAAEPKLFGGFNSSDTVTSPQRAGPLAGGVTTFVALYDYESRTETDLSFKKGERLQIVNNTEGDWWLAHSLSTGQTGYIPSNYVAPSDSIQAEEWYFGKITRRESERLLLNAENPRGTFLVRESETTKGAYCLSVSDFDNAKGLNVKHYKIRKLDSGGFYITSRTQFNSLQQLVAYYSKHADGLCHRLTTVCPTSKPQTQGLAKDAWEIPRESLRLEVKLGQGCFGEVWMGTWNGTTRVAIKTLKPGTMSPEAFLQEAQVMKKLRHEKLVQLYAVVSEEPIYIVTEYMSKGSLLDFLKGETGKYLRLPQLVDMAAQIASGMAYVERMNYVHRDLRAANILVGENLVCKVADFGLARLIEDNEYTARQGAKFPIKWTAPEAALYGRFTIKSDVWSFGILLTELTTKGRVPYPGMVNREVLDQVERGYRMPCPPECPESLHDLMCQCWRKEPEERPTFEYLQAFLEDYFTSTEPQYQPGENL
human Vascular Endothelial Growth Factor Receptor 1 (VEGFR1), FLT1 (gene 2321), sequence (P17948 whole entry, looked up): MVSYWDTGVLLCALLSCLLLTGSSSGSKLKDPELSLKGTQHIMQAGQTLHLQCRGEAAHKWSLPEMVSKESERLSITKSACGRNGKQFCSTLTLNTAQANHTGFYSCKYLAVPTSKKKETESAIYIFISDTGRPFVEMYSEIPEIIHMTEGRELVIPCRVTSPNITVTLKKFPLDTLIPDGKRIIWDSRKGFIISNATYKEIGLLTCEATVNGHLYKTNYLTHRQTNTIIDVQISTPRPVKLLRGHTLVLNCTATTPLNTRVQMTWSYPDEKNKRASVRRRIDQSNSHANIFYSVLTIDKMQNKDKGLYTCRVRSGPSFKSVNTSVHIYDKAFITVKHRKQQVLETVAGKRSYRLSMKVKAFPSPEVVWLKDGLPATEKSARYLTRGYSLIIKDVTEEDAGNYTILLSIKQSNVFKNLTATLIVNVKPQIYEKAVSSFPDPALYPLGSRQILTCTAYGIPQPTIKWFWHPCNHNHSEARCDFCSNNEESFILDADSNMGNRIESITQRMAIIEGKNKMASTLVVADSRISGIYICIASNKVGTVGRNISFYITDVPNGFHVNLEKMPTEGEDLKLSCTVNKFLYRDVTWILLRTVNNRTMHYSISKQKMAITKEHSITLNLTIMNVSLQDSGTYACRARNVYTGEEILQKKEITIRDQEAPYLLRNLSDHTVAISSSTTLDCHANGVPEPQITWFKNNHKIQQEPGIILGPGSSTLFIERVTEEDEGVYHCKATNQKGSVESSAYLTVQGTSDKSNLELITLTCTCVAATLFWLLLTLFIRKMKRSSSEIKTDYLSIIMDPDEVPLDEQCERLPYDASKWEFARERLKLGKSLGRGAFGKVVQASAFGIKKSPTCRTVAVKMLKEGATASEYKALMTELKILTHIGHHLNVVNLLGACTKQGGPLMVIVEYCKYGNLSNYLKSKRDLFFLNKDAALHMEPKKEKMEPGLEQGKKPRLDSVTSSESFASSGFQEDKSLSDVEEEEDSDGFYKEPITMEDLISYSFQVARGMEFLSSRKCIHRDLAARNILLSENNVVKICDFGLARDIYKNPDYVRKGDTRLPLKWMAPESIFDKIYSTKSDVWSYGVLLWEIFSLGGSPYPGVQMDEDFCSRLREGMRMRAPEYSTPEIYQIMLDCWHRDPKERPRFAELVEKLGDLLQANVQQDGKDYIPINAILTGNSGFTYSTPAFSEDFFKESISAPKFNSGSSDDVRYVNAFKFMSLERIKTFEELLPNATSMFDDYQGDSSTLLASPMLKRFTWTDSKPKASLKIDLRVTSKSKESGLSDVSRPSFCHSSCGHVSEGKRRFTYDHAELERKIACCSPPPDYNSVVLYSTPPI
human Sirtuin 1 (SIRT1), SIRT1 (gene 23411), sequence (Q96EB6 whole entry, looked up): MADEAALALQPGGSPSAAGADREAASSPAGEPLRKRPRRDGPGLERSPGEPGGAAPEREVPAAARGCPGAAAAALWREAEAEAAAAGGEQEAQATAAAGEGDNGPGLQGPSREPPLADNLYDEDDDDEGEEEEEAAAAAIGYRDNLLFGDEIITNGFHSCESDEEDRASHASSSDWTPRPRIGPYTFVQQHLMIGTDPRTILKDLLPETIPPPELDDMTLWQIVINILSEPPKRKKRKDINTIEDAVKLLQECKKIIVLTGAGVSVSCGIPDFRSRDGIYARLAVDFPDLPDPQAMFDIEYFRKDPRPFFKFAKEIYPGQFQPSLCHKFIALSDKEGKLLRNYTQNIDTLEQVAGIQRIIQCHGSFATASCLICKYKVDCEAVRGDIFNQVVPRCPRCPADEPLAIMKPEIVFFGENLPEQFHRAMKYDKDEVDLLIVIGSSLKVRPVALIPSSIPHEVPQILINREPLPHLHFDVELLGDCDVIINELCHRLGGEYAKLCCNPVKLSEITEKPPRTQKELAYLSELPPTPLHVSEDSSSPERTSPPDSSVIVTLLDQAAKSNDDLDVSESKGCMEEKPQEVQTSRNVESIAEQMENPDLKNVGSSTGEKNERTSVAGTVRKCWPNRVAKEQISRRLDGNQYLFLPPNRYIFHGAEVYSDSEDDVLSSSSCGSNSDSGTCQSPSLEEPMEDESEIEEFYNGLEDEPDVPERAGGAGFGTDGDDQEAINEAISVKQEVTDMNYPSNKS
rabbit Imidazoline 2 Central (I2C), CKB (gene 100009085), sequence (P00567 whole entry, looked up): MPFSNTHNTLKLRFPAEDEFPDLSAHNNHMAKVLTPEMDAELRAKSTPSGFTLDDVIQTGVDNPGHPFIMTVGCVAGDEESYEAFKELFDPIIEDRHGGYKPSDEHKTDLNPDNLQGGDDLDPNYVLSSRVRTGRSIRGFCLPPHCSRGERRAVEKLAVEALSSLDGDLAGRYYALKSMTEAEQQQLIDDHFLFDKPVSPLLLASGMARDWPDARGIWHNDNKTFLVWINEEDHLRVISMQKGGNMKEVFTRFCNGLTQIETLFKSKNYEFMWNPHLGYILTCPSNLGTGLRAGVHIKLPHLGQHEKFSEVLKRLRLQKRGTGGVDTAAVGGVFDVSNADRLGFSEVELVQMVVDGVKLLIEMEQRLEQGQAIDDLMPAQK

As for `Cc1nc(-c2ccc3c(c2)CCN(CCC2CCC(NC(=O)/C=C/c4ccc(F)cc4)CC2)CC3)no1` (stereo not given), the molecule was classed as inactive in assay [1], in [2], in assay [3] and in assay [4]. Take `NCCO`: the molecule was called inactive in assay [1], in assay [5], in assay [3], in assay [6], in [7] and in [8]. Further, in assay [9], the outcome was inactive. On to `Cc1ccc2ncccc2c1`, for which the molecule was called inactive in [10], in assay [11] and in assay [12]. Take `O=[N+]([O-])C(CO)(CO)CO`: the concentration at half-maximal activity (AC50) in assay [11] is 38.4 µM (active). Further, in assay [12], the call was inactive.

`CCCCCCCCCCCCCCCCCC(=O)O`: in assay [13], the outcome was inactive. Take `CCCCCCCCCCCCCO`: the outcome in assay [9] was inactive. As for `CCOc1ccc2c(c1)C(C)=CC(C)(C)N2`, the call in assay [14] was inactive. `CC1=C(/C=C/C(C)=C/C=C/C(C)=C/CO)C(C)(C)CCC1`: the molecule was called inactive in assay [3], in [15], in [7], in [8] and in assay [9]. For the same molecule, the half-maximal activity concentration (AC50) in assay [16] is 15.5 µM (active). Consider `CCCCCCCC=O`, for which the result in assay [3] was inactive. For the molecule `CCCCCCOCCO`, the molecule was called inactive in [9]. For the molecule `O=C(N[C@@H](Cc1ccccc1)[C@@H](O)C(=O)N1C[C@@H](O)[C@@H](O)C1)c1cc2cc(Cl)ccc2[nH]1`, the call in [14] was inactive. Take `Cc1cccc(Nc2cc(Cl)nc(SCC(=O)O)n2)c1C`: the call in assay [3] and in assay [4] was inactive. Consider `NC(=O)Cn1c(=O)cc(CCN2CCN(c3nccc4sccc34)CC2)c2ccc(F)cc21`, for which, in assay [14], the call was inactive. On to `CCCCN(CCCC)CCCC`, for which, in assay [16], the call was inactive. Turning to `Oc1ccc2c(c1)OC[C@@H](N1CCC(O)(c3ccc(F)cc3)CC1)[C@H]2O`, the call in assay [14] was inactive. Turning to `CC(=O)C(C)=CC1C(C)=CCCC1(C)C` (stereo not given), the call in [3] was inactive. Take `Cc1oc(-c2ccccc2)nc1CCOc1cccc2c1ccn2CCC(=O)O`: the outcome in assay [6], in assay [7] and in assay [9] was inactive.

Consider `NCC1(Cc2noc(=O)[nH]2)CCCCC1`, for which, in assay [3], the molecule was classed as inactive. Regarding `Cc1ccc(C)c(O)c1C`, in [13], the molecule was classed as inactive. Besides, in assay [16], the AC50 is 3.04 µM (active). For `CC(=O)Oc1ccccc1C(=O)O`, the outcome in [16] was inactive.

With `Cc1ccc(C(C)C)c(O)c1`, in assay [3], the outcome was inactive. Take `CCOC(=O)CCC(=O)OCC`: the molecule was called inactive in assay [14]. As to `Cc1c(C(=O)O)c(O)cc2c1C(=O)c1c(O)c([C@@H]3O[C@H](CO)[C@@H](O)[C@H](O)[C@H]3O)c(O)c(O)c1C2=O`, the molecule was classed as inactive in assay [3]. On to `CCCCc1ccc2c(n1)[C@@H](c1ccc(OC)cc1C[C@H](C)C(=O)O)[C@H](C(=O)O)[C@H]2c1ccc2c(c1)OCO2`, for which, in [7], the result was inactive.

On to `O=c1[nH]cc(F)c(=O)[nH]1`, for which the call in [9] was inactive. In the case of `C=CCc1ccc(O)c(OC)c1`, in assay [16], the concentration at half-maximal activity (AC50) was 15.7 µM (active).

For `CN[C@H]1CC[C@@H](c2ccc(Cl)c(Cl)c2)c2ccc(S(N)(=O)=O)cc21`, in [9], the molecule was called inactive. Consider `C=CCOC(=O)c1ccccc1C(=O)OCC=C`, for which the molecule was classed as inactive in [2]. The concentration at half-maximal activity (AC50) in assay [16] is 5.13 µM (active). Take `c1cc(-c2ccncc2)ccn1`: the call in assay [3] was inactive. As for `Cc1cc(NC(=O)C(=O)O)cc(C)c1Oc1ccc(O)c2c1CCC2`, in assay [3], the AC50 was 25 µM (active).

With `CC(C)(C)c1cc(O)c(C(C)(C)C)cc1O`, in assay [9], the call was inactive. With `CC1(C)NC(=O)NC1=O`, the outcome in assay [6] was inactive. In the case of `CN1CCN(Cc2cc(-c3ccc4[nH]c(=O)oc4c3)co2)[C@@H](c2ccc(F)cc2)C1`, the half-maximal activity concentration (AC50) in [14] was 22 µM (active).
